Screening results from PubChem.
A selection: hits, their analogues and other compounds. The true share with any hit is near 3.8%.
Nrf2 ARE act: Nrf2 pathway activation; Potency, µM (titrated, usually from 46.1 µM), for inactives: top-dose activation, hits mostly activators; AREc32 ARE-luciferase reporter (MCF7-derived line), luminescence, 24 h; 410,000 tested, 0.31% active; note: % of control where 0% means no effect; nearly all actives have a fitted effect of over 65% in size
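Each well held 1000 AREc32 cells, which were incubated with compound for 24 hr at 37 deg C after overnight attachment, and ARE reporter activity was quantified by firefly luciferase luminescence.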
A549 tox: A549 cytotoxicity, counter-screen for Nrf2 inhibitors; A549 ARE-Fluc cells, CellTiter-Fluor viability, 18-24 h; AID 504648; 390,000 tested, 0.16% active; Potency, µM (titrated, usually from 46 µM), inactives show top-dose activity change, negative = cytotoxicity, most hits filed as inhibitors; note: % is set by controls: 0 for no effect and ±100 for the full control effect
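A549 ARE-Fluc cells in 5% FBS OPTI-MEM, 5000 cells/well, rested 2 h then exposed to compounds in concentration-response for 18-24 h at 37 °C. Viability by CellTiter-Fluor fluorescence (Ex 405/Em 525) after 30 min; luciferase luminescence (BugLite, 15 min, RT) read afterwards.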
Nrf2 block: blocks Nrf2 signaling; A549 ARE-Fluc reporter, luciferase luminescence, 18-24 h; Potency, µM (top dose mostly 46 µM), for inactives: top-dose activity change, negative = inhibition, most hits filed as inhibitors; 360,000 tested, 2.1% active; AID 504444; note: % is set by controls: 0 for no effect and ±100 for the full control effect; nearly all actives have a fitted effect of over 60% in size
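Quantitative HTS in A549 cells stably bearing an antioxidant response element-firefly luciferase construct. Inhibition of Nrf2-driven transcription was scored by luminescence after 18-24 h of compound exposure at 37 °C.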
mIDH1 inhibitor: human IDH1 R132H inhibition. 390,000 tested, 0.093% active. IDH1-R132H enzyme, NADPH consumption, diaphorase/resazurin fluorescence. O75874. AID 602179. Potency, µM (top dose mostly 76.6 µM), for inactives: at the highest dose activity change, negative = inhibition, usual class: inhibitors; note: % is set by controls: 0 for no effect and ±100 for the full control effect; nearly all actives have a fitted effect of over 65% in size
Target sequence (O75874 whole entry R132H, stated change not applied): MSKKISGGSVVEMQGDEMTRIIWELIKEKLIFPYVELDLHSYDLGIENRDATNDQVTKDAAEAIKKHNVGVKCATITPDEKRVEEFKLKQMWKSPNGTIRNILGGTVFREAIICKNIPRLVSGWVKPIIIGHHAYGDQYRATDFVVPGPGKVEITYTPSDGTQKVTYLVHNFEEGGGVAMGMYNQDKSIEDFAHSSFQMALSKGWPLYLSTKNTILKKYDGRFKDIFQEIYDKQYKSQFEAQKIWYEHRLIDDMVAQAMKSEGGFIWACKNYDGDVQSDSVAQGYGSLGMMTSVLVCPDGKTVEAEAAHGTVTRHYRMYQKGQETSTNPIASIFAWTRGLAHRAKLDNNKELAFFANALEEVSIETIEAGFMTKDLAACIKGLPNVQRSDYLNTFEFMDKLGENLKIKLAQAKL
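IDH1-R132H (0.5 ug/mL) preincubated 30 min with compound, then NADPH (0.016 mM) and alpha-KG (2 mM) added; 80 min at RT, pH 7.5. Remaining NADPH coupled via diaphorase/resazurin to fluorescence (540/590 nm); concentration-response curves normalized to no-enzyme control.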
ELG1 repair inh: ELG1-dependent DNA repair inhibition; HEK293T ELG1-luciferase reporter, luminescence, 16 h; DNA damage induced by 5-fluorouridine; Potency, µM (titrated, usually from 46.1 µM), for the others: at the highest dose activity change, negative = inhibition, actives largely listed as inhibitors; 330,000 tested, 2.3% active; AID 504467; note: % is set by controls: 0 for no effect and ±100 for the full control effect; nearly all actives have a fitted effect of over 55% in size
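Luminescence from the luciferase reporter, measured 30 min after ONE-Glo reagent at room temperature, was the read-out. Beforehand, 2,000 cells per well were exposed for 16 hr at 37 °C to 5-fluorouridine together with compound or vehicle.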
The depositor's hits bear a star; u = inconclusive; x = no result given; [ ] = remark or other dose. Calls come from the whole dose curve; as a rule, active = well fitted curve in the direction sought with a large enough effect; inconclusive = small, poorly fitted or top-dose-only effect, or another doubt; inactive = no such curve, though single readings can be large; an effect the other way counts as inactive or inconclusive. Potency is the fitted concentration of half-maximal effect.

SMILES	Nrf2 ARE act	A549 tox	Nrf2 block	mIDH1 inhibitor	ELG1 repair inh
O=C1S/C(=C\C=C\c2ccco2)C(=O)N1c1ccccc1	8.91µM*	-11.5%	0.6%	-2.5%	u
COc1ccc(CN(C)C(=O)COC(=O)c2cc([N+](=O)[O-])ccc2N2CCCC2)c(OC)c1OC	-0.6%	-18.9%	-17.5%	2.4%	14.6µM*
CCOC(=O)c1ccc(NC(=O)c2nc[nH]c2C(=O)NCCCCCNC(=O)OC(C)(C)C)cc1	-0.5%	-2.7%	u	-4.6%	16.4µM*
O=C(CN1C(=O)/C(=C\c2ccccc2Cl)Sc2ccccc21)NCCCN1CCOCC1	u	u	20.6µM*	2.8%	-0.6%
COc1ccc(C(=O)Oc2c(CN3CCOCC3)cc(Cl)c3cccnc23)cc1	17.1%	-16.5%	-1.1%	11.4%	u
CCc1ccc(C(=O)N2CCC(c3nc(-c4ccc(S(=O)(=O)N5CCCC5)cc4)no3)CC2)cc1	-1.2%	-19.4%	11.6µM*	-9.1%	x
COc1ccccc1C(=O)COC(=O)c1cccs1	8.91µM*	-8.5%	u	0.0%	u
COc1ccc2[nH]c3c(NCc4ccco4)ncnc3c2c1	3.16µM*	6.7%	u	5.2%	u
Cc1ccc(-c2noc(CCC(=O)Nc3ccc(F)cc3Cl)n2)cc1	-1.1%	2.4%	-3.6%	-14.4%	x
O=C1NC(=Nc2ccccc2)S/C1=C\C=C\c1ccco1	7.08µM*	u	10.3%	-0.7%	u
O=C(C1=C[C@@H](c2ccc3c(c2)OCO3)C[C@@H](OCCCCO)O1)N1CCN(Cc2ccc3c(c2)OCO3)CC1	1.7%	0.2%	-40.1%	0.0%[38.3 µM]	0.0%
Cc1cccc(Oc2sc(C(=O)c3ccccc3)c(N)c2C#N)c1C	u	-7.4%	u	-1.7%	u
CCOC(=O)c1ccc(NC(=O)CCc2nc(-c3ccc(Cl)cc3)no2)cc1	0.1%	-11.4%	u	8.4%	u
CCCCN(C=O)c1c(CC)nc2ccc(C(=O)N3CCN(c4ccccc4)CC3)cn12	0.3%[9.22 µM]	x	x	x	x
O=C1CC(c2ccc3c(c2)OCO3)c2cc3c(cc2N1)OCCO3 (stereo not given)	0.2%	-10.7%	-19.9%	3.3%	u
c1ccc2c(CCNc3ncnc4nc[nH]c34)cccc2c1	0.4%	-13.4%	u	12.8%	23.1µM*
CCOc1cc(-c2ccc(OC(=O)c3ccc(Cl)cc3)c(OC)c2)cc(=O)c2c(C)oc(C)c12	3.8%	-8.6%	-8.7%	-8.3%	x
Cc1cccc(C)c1NC(=O)C(Cl)=C(Cl)Cl	11.2µM*	0.8%	25.6%	14.3%	2.2%
Cn1c(=O)c(C(=O)COC(=O)c2cc(C3CC3)nc3ccccc23)c(N)n(Cc2ccccc2)c1=O	-0.2%	-8.3%	u	-5.2%	-28.8%
C[C@H](CO)N1C[C@H](C)[C@@H](CN(C)S(=O)(=O)c2ccc(F)cc2)Oc2ccc(NS(=O)(=O)c3ccc(F)cc3)cc2C1=O	0.8%	0.9%	-0.2%	2.2%	u
C=CCn1c(C)cc(C(=O)Cn2nc(C(=O)O)c3ccccc3c2=O)c1C	3.7%	-0.9%	14.6µM*	14.2%	u
O=c1cc(-c2ccccc2F)oc2ccccc12	u	-6.3%	19.0%	7.4%	u
COc1ccc(Cl)c(Cn2c(NCc3ccco3)nc3c2c(=O)n(C)c(=O)n3C)c1	4.6%	-9.8%	u	14.8%	u
CCCCc1nc(NCCN2CCOCC2)c(C#N)c2c1COC(C)(C)C2	0.3%	15.1%	12.9%	-4.8%	11.6µM*
CCCCCCN1C=CC(=C2C(=O)c3ccccc3C2=O)C=C1	-0.9%	-1.1%	u	0.6%	u
SMILES	Nrf2 ARE act	A549 tox	Nrf2 block	mIDH1 inhibitor	ELG1 repair inh
c1ccc(SC23CCCCN(CCC2)[C@]32CO2)cc1 (stereo not given in full)	6.9%	x	x	x	x
c1cncc(-c2nc(NCC3CCCO3)c3ccccc3n2)c1 (stereo not given)	1.9%	-7.7%	-16.2%	5.2%	23.1µM*
Cc1cc2occ(CC(=O)N(C)CC(=O)Nc3ccc(F)cc3)c2cc1C	0.6%	u	u	-4.1%	1.3%
COc1cccc2[nH]c3c(N4CCC5(CC4)OCCO5)ncnc3c12	3.2%	14.4%	0.5%	-2.5%	-10.9%
Cn1c(/C=C/c2ccccc2)nc2ccccc2c1=O	11.2µM*	0.9%	u	9.4%	u
Cc1[nH]nc2nc(SCC(=O)NC3CCCCC3)n(-c3ccc(Br)cc3)c(=N)c12	0.3%	u	18.4µM*	-12.1%	u
CCc1nnc(NC(=O)c2ccc(S(=O)(=O)N(CC)Cc3ccccc3)cc2)o1	-0.6%	-13.1%	20.6µM*	-0.3%	-13.9%
CCOc1ccc(NS(=O)(=O)c2ccc3[nH]c4c(c3c2)CCCCC4)cc1	-1.7%	-2.0%	u	-23.3%	x
CNc1cnn(-c2ccccc2)c(=O)c1Cl	2.3%	-0.7%	23.6%	0.0%	23.2%
CN(C(=O)CSc1nc2ccc(NC(=O)c3ccc(F)cc3)cc2s1)c1ccccc1	-0.5%	-19.1%	u	3.5%	x
CCCOc1ccc(CNC(=O)Cn2ncn3c(cc4sc(CC)cc43)c2=O)cc1	-0.3%	-4.6%	3.1%	-1.8%	x
Cc1ccc2ncnc(NCc3ccco3)c2c1	x	-9.4%	u	x	x
CCOc1ccc(C(=O)NCC(c2ccc3c(c2)OCO3)N2CCN(C)CC2)cc1 (stereo not given)	4.7%	0.1%	x	35.4%	x
COc1ccc(N/C=C(\C#N)c2nc3ccccc3n2C)c(OC)c1	4.2%	x	5.9%	6.5%	25.9µM*
Cc1cccc2cc(CN(Cc3ccccc3)Cc3nnnn3Cc3ccccc3)c(=O)[nH]c12	x	-18.2%	u	x	x
COc1cccc2[nH]c3c(N4CCc5ccccc5C4)ncnc3c12	2.8%	u	u	9.5%	13µM*
CCC(/C=C1\Sc2ccc(OC)cc2N1CCO)=C\c1sc2ccc(OC)cc2[n+]1CCO	u	20.6µM*	u	-1.5%	u
Cn1c(=O)cc(OCCCC(=O)Nc2ccc(F)cc2)c2ccccc21	11.6%	-9.6%	u	-1.6%	x
COc1c(C)cc(C(=O)C2CCCN(C(=O)CCc3scnc3C)C2)cc1C (stereo not given)	-0.5%	-7.5%	u	5.5%	11.6µM*
CCN(Cc1nc2ccccc2c(=O)[nH]1)C(=O)c1cccc(NC(=O)c2cccs2)c1	7.8%	-0.4%	-11.1%	8.8%	u
CCCCn1c(N)c(N(CC(C)C)C(=O)c2ccc(-c3ccc(Cl)cc3)o2)c(=O)[nH]c1=O	-0.1%	-10.0%	16.0%	-9.5%	14.6µM*
CCn1c(SCC(=O)Nc2cccc(OC)c2)nnc1-c1ccc(Cl)cc1	0.4%	-12.0%	25.9µM*	-7.3%	u
Cc1ccc(NC(=O)C2CCCN(c3ncnc4c3nc3n4CCCCC3)C2)c(Br)c1 (stereo not given)	-1.1%	4.9%	18.7%	-6.2%	x
